Laboratory results: PubChem BioAssay (NCI)
The panel holds about 83,000 compounds, 20% with a hit somewhere; the sample as a whole holds those more often.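 Activity criterion: percent growth below 10, measured after cells in 96-well plates were exposed to a single compound concentration for 48 hours.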 Values without a mark were called inactive. Active and inactive are the calls of the source.

Experiments:
Test in all cases: NCI-60 one-dose screen, 48 h (100 = growth as untreated, 0 = no growth, -100 = all killed)
Details in all cases: 10 µM unless noted
SR leukemia = system: SR leukemia
RPMI-8226 leukemia = system: RPMI-8226 leukemia
OVCAR-8 ovarian = system: OVCAR-8 ovarian
OVCAR-5 ovarian = system: OVCAR-5 ovarian
OVCAR-4 ovarian = system: OVCAR-4 ovarian
SK-OV-3 ovarian = system: SK-OV-3 ovarian
IGROV1 ovarian = system: IGROV1 ovarian
OVCAR-3 ovarian = system: OVCAR-3 ovarian
HS 578T breast = system: HS 578T breast
NCI/ADR-RES ovarian = system: NCI/ADR-RES ovarian
T-47D breast = system: T-47D breast
MDA-MB-435 melanoma = system: MDA-MB-435 melanoma
SW-620 colon = system: SW-620 colon
MCF7 breast = system: MCF7 breast
HCT-116 colon = system: HCT-116 colon
HCC-2998 colon = system: HCC-2998 colon
KM12 colon = system: KM12 colon
BT-549 breast = system: BT-549 breast

Row | Structure (SMILES) | growth (SR leukemia) | growth (RPMI-8226 leukemia) | growth (OVCAR-8 ovarian) | growth (OVCAR-5 ovarian) | growth (OVCAR-4 ovarian) | growth (SK-OV-3 ovarian) | growth (IGROV1 ovarian) | growth (OVCAR-3 ovarian) | growth (HS 578T breast) | growth (NCI/ADR-RES ovarian) | growth (T-47D breast) | growth (MDA-MB-435 melanoma) | growth (SW-620 colon) | growth (MCF7 breast) | growth (HCT-116 colon) | growth (HCC-2998 colon) | growth (KM12 colon) | growth (BT-549 breast)
1 | COC(=O)/C(CCC=C(C)C)=C1\[C@@H](OC(C)=O)C[C@@]2(C)[C@H]1CC(=O)[C@H]1[C@@]3(C)CCC(N4CCCC4)[C@@H](C)[C@@H]3CC[C@@]12C (stereo partly drawn) | 56.3% | 85.5% | 95.7% | 96.9% | 97.5% | 108% | 102% | 99.1% | 89.1% | 99.3% | 94.9% | 97.5% | 103% | 74.6% | 84.9% | 114% | 105% | –
2 | Oc1c(I)cc(-c2nc3ccccc3s2)cc1CN(Cc1ccccn1)Cc1ccccn1 | 6.31% (active) | 15.2% | 10.9% | 49.7% | 31.9% | 18.5% | 5.99% (active) | 31.5% | 46.8% | -2.29% (active) | 17% | 33.3% | 21.3% | 13.7% | 16.1% | 9.25% (active) | 28.4% | –
3 | C[C@@H]1CC[C@@]2(OC1)O[C@H]1C[C@H]3[C@@H]4CC=C5C[C@@H](O[C@@H]6O[C@H](CO)[C@@H](O[C@@H]7O[C@@H](CO)[C@H](O)[C@H]7O)[C@H](O)[C@H]6O[C@@H]6O[C@@H](C)[C@H](O)[C@@H](O)[C@H]6O)CC[C@]5(C)[C@H]4CC[C@]3(C)[C@H]1[C@@H]2C | -58.5% (active) | -60.1% (active) | -91.2% (active) | -87.7% (active) | -90% (active) | -36.4% (active) | -84.2% (active) | -90.2% (active) | -47.9% (active) | -85.6% (active) | -22.6% (active) | -92.8% (active) | -86.4% (active) | -87.9% (active) | -84% (active) | -75.9% (active) | -90.6% (active) | –
4 | COc1cc(C2=NN(C(C)=O)C(c3ccc(N(C)C)cc3)C2)cc(OC)c1OC (stereo not drawn) | 83.9% | 99.1% | 95.3% | 82.3% | 96.7% | 110% | 76.7% | 124% | 84.7% | 99.2% | 86.6% | 94.9% | 94.9% | 93.1% | 86.9% | 102% | 95.4% | –
5 | Cc1cc(C(=O)Nc2cc(Nc3ncccc3-c3ncnc4nc[nH]c34)ccc2F)cc(C(F)(F)F)c1 | 51.3% | 53.8% | 57.2% | 33.3% | 47.7% | 87.2% | 103% | 68% | 38.1% | 52.1% | 64.8% | 26.2% | 33.9% | 66.9% | 19.1% | 30.6% | 49.5% | –
6 | NNC(=S)N/N=C/c1ccccn1 | 5.56% (active) | 28.9% | 20% | 40.3% | 29.2% | 24.3% | 40.2% | 21.7% | 31.8% | 17.8% | 9.69% (active) | 46.4% | 51.3% | 15.7% | 19.8% | 28.8% | 29.2% | –
7 | Brc1ccc(-c2cnc3nonc3n2)cc1 | 19.9% | 31.1% | 80.5% | 122% | 42.7% | 110% | 81.1% | 9.13% (active) | 87.3% | 79.7% | 69.7% | 3.37% (active) | 77.6% | 28.2% | 60% | 91.3% | 78.2% | –
8 | CC(C)C[C@@H](C(=O)N[C@H](C(=O)OC1CCCC1)c1ccccc1)[C@H](O)C(=O)NO | 51.1% | 29% | 52.7% | 59.8% | 53% | 67.5% | 73.4% | 43.4% | 74.6% | 101% | 36.7% | 49.4% | 49.8% | 43.3% | 56.7% | 94.4% | 65.7% | –
9 | O=C(Cn1nnc2ccccc21)N/N=C/c1ccccc1F | 96.8% | 101% | 95.2% | 108% | 110% | 98.2% | 109% | 108% | 81.2% | 109% | 92% | 102% | 96.7% | 89.9% | 101% | 115% | 91.9% | –
10 | CCOC(=O)Cn1c(=O)c2c3ccccc3n(C)c2n2nnc(-c3ccccc3)c12 | -50.7% (active) | 65% | 113% | 74.3% | 102% | 117% | 58.6% | 100% | 82.1% | 85.7% | 95.1% | 99.1% | 95.7% | 81.8% | 65% | 67.8% | 99.7% | 104%
11 | COc1ccc(/C(C)=C(\c2ccc(Cl)cc2)c2ccc(OCCN3CCCC3)cc2)cc1 | -21.6% (active) | -20.3% (active) | 51.6% | 64.7% | 63.5% | 82.9% | 48.9% | – | 51.5% | 70.6% | 45.9% | 39.2% | 25.1% | 13% | 23.6% | 87% | 24.5% | 57.9%
12 | COc1ccc(C2CC(c3ccc4c(c3)OCO4)=Nc3c(N)ncnc3N2)cc1 (stereo not drawn) | 86.4% | 55.7% | 103% | 82.9% | 102% | 103% | 104% | – | – | 92.3% | 84.9% | 105% | 95.9% | 90.6% | 98.5% | 92.4% | 100% | 118%
13 | CCCCCn1sc(=O)n(Cc2ccc(CNC(=O)OCc3ccc4c(Cl)cc(Cl)c(O)c4n3)cc2)c1=O | 64.3% | 60.6% | 42.3% | 90% | 66.4% | 96% | 53.5% | – | 70.9% | 9.85% (active) | 60.8% | 68% | 58.4% | 69.5% | 44.6% | 95.2% | 57.5% | 71.1%
14 | Cc1cccc(NC(=O)CSc2nc3ccc([N+](=O)[O-])cc3[nH]2)c1 | 96.2% | 55.5% | 83.6% | 99.2% | 59.3% | 88.2% | 87.4% | – | 83.4% | 74.4% | 51.8% | 72% | 97.9% | 86.5% | 70% | 96.9% | 81.9% | –
15 | O=C(Nc1ncc(Cc2ccccc2Cl)s1)c1cccs1 | 20.4% | 73.5% | 85.7% | 87.9% | 74.4% | 81.7% | 72.3% | – | 74.4% | 53.7% | 56.1% | 3.49% (active) | 58.6% | 46.3% | 58.1% | 72.8% | 29.3% | 68.7%
16 | O=C1NC(=O)c2c1c1c3ccccc3[nH]c1c1oc3ccc(F)cc3c21 | 31.5% | 74.5% | 91.6% | 84.1% | 57.8% | 84% | 21.1% | – | 82.2% | 79.1% | 24.4% | 76% | 64.6% | 34% | 69% | 65.6% | 45.9% | 71%
17 | C#Cc1cccc(Oc2ccc(NC(=O)CCl)cc2)c1 | 13% [8.25 µM] | 23.9% [8.25 µM] | 31.4% [8.25 µM] | 74.3% [8.25 µM] | 7.96% [8.25 µM] (active) | 98.9% [8.25 µM] | -71.6% [8.25 µM] (active) | – | 80.7% [8.25 µM] | 71.1% [8.25 µM] | 53.9% [8.25 µM] | 31.7% [8.25 µM] | 15.9% [8.25 µM] | 13.5% [8.25 µM] | -0.801% [8.25 µM] (active) | 83% [8.25 µM] | 64.2% [8.25 µM] | 38.7% [8.25 µM]
